Columns and labels:
Assay in all cases: DAPPL (digital affinity profiling via proximity ligation, sequencing); 10 mM Tris-HCl pH 7.5, 50 mM NaCl, 1 mM DTT, 4% glycerol, room temperature, 30 min; GST-TFs on glutathione beads, 16-mer random dsDNA library, 0.1% formaldehyde crosslink after washing; high values mean tight binding
Settings in all cases: protein: recombinant; tags: N-terminal GST; dsDNA, one strand shown
ELK1 = target: T1, ELK1 (Homo sapiens, UniProt P19419 1-428)
T1 sequence: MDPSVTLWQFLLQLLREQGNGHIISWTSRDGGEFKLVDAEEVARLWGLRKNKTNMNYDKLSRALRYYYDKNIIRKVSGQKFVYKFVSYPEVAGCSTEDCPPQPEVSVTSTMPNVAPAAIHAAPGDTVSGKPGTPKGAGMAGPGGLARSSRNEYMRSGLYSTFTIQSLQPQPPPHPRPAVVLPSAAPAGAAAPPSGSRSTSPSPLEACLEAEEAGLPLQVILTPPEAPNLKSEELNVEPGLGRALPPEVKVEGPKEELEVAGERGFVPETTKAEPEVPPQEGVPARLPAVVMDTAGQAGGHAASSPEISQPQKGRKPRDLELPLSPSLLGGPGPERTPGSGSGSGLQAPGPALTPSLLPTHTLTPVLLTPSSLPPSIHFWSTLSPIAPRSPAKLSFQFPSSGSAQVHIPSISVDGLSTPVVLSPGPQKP
How it was run: (§1)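 Human transcription factors were made in yeast as GST fusions, captured on glutathione beads and barcoded with DNA. With a tag-only sample included, the pool was incubated with 200 nmole of a random double-stranded 16-mer DNA library in Tris/NaCl/DTT/glycerol buffer at room temperature for 30 min, then crosslinked with 0.1% formaldehyde after washing, ligated by proximity, amplified and sequenced. For binding signal, each hexamer's read frequency for a factor is divided by its frequency for the tag-only sample.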

GABPA = target: T2, GABPA (Homo sapiens, UniProt Q06546 1-454)
T2 sequence: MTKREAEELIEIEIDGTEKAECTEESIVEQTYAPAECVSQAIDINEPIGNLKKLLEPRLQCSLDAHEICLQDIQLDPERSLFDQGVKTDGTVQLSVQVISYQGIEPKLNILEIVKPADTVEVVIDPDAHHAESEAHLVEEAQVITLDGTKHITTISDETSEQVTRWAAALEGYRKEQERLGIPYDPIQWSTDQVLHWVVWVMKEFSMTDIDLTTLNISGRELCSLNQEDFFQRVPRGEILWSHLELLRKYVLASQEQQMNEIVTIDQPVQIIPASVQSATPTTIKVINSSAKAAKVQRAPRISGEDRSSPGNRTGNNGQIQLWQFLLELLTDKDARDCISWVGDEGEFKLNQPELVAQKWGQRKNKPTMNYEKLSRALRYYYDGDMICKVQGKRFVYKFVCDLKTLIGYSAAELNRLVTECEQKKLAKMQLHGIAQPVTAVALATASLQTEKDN
How it was run: as §1

ERG = target: T3, ERG (Homo sapiens, UniProt P11308 1-479)
T3 sequence: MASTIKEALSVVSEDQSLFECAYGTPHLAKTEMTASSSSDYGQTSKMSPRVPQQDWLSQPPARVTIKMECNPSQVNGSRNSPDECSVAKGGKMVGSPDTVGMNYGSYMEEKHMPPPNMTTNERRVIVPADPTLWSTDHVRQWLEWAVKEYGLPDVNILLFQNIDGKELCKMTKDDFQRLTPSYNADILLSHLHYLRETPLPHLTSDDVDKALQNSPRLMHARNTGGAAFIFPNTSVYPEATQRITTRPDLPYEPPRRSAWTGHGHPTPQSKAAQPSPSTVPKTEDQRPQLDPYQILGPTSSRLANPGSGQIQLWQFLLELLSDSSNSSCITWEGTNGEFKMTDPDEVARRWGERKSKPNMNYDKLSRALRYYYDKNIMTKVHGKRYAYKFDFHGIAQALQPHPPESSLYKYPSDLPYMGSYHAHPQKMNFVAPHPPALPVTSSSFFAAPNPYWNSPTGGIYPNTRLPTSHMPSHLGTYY
How it was run: as §1

SPIB = SPIB (Homo sapiens, UniProt Q01892 1-262)
SPIB, sequence (Q01892 whole entry): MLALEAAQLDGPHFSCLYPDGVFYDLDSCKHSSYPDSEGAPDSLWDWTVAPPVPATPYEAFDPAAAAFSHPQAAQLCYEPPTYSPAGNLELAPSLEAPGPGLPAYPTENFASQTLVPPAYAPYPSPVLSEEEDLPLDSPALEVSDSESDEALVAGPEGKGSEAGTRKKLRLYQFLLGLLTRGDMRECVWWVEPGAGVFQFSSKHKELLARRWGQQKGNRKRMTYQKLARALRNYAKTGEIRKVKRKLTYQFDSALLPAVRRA
How it was run: as §1

ELK3 = target: T4, ELK3 (Homo sapiens, UniProt P41970 1-407)
T4 sequence: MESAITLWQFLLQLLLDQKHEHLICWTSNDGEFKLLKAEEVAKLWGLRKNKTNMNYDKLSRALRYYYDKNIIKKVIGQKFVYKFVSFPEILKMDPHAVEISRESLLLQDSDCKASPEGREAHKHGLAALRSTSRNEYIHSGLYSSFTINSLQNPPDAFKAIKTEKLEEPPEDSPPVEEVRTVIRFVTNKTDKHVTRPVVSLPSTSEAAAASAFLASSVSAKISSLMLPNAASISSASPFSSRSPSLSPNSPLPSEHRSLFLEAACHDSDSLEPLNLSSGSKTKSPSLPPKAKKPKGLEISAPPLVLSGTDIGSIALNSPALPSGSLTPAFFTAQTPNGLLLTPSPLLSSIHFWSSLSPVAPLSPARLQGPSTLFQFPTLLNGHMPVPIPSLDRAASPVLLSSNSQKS
How it was run: as §1

ETV5 = ETV5 (Homo sapiens, UniProt P41161 1-510)
ETV5, sequence (P41161 whole entry): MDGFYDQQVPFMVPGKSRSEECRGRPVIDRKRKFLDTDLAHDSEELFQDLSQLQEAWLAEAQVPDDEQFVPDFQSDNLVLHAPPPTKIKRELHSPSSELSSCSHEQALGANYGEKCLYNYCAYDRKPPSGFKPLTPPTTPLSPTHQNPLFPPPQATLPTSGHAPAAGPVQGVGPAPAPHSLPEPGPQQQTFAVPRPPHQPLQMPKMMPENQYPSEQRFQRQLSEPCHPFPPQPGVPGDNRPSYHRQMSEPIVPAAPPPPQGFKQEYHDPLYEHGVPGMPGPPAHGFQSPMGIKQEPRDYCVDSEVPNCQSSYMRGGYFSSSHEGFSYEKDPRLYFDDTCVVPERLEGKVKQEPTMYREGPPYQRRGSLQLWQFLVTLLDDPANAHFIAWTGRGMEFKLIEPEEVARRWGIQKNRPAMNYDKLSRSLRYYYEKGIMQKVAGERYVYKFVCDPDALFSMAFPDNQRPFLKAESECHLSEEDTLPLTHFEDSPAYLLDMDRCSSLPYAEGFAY
How it was run: as §1

SPIC = target: T5, SPIC (Homo sapiens, UniProt Q8N5J4 1-248)
T5 sequence: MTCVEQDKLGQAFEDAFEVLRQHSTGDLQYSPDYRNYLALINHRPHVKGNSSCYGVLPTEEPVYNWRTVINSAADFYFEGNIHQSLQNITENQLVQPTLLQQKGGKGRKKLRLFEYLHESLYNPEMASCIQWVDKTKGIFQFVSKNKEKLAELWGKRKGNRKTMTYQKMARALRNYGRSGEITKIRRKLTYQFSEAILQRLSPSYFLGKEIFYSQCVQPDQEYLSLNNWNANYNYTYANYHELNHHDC
How it was run: as §1

ELK4 = target: T6, ELK4 (Homo sapiens, UniProt P28324-2 1-405)
T6 sequence: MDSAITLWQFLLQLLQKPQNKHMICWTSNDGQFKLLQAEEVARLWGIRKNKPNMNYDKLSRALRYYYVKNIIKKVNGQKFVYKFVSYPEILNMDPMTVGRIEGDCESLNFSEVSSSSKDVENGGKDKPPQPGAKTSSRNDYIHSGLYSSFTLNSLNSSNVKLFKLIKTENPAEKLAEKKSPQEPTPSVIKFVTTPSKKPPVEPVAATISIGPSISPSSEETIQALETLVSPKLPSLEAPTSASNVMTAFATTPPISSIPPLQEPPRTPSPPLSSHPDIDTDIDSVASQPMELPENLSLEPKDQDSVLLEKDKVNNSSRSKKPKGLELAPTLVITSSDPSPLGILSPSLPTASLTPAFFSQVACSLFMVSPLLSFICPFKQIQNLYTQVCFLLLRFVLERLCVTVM
How it was run: as §1

ETV1 = ETV1 (Homo sapiens, UniProt P50549 1-477)
ETV1, sequence (P50549 whole entry): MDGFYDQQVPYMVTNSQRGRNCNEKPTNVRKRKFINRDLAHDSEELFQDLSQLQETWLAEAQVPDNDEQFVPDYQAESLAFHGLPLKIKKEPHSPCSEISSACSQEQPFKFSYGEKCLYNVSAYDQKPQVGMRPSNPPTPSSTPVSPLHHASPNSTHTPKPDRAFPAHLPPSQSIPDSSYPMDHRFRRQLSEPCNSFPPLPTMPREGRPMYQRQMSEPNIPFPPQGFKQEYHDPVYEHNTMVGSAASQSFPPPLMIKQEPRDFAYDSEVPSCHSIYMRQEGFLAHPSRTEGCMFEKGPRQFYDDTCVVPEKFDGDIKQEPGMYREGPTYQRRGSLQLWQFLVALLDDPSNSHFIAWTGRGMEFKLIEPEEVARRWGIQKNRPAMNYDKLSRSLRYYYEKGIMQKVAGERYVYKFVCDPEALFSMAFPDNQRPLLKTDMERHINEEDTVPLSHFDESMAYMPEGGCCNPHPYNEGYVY
How it was run: as §1

ERF = target: T7, ERF (Homo sapiens, UniProt P50548 1-548)
T7 sequence: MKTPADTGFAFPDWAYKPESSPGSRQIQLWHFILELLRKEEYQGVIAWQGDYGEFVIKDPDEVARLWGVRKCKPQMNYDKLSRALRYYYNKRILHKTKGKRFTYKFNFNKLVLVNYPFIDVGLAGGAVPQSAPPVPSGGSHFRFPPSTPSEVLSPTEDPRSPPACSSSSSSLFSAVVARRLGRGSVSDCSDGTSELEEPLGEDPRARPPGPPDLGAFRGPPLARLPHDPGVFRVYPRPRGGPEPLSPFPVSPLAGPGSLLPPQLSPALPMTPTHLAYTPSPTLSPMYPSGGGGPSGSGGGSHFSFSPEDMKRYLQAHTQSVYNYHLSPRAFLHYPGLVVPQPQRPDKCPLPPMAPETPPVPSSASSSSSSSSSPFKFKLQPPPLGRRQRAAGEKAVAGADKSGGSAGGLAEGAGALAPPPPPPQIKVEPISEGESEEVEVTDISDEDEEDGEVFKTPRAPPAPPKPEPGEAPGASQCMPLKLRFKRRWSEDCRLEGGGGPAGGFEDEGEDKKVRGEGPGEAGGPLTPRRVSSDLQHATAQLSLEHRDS
How it was run: as §1

ETS2 = target: T8, ETS2 (Homo sapiens, UniProt P15036 1-469)
T8 sequence: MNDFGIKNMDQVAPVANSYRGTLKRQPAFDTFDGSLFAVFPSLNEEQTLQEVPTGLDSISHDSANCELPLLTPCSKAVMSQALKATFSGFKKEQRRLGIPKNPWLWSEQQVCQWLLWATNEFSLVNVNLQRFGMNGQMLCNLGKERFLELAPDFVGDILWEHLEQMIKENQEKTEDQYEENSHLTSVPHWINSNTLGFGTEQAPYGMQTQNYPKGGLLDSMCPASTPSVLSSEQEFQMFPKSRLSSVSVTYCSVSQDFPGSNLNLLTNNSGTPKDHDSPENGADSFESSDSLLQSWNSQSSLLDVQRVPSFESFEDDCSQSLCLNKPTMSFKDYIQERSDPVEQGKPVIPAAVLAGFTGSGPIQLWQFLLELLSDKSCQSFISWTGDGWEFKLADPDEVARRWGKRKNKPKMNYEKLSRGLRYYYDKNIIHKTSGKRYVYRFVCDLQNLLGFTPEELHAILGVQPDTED
How it was run: as §1

SPDEF = target: T9, SPDEF (Homo sapiens, UniProt O95238 1-335)
T9 sequence: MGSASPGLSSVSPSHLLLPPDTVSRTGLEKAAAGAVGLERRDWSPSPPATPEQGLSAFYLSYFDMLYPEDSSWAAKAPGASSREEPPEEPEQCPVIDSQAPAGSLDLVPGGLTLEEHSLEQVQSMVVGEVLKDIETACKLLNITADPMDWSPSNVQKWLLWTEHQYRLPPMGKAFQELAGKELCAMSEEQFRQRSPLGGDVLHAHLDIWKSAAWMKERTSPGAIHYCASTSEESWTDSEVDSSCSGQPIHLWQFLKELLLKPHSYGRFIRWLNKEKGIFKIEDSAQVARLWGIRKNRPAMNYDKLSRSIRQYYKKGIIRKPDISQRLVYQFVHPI
How it was run: as §1

ETV7 = target: T10, ETV7 (Homo sapiens, UniProt Q9Y603 1-341)
T10 sequence: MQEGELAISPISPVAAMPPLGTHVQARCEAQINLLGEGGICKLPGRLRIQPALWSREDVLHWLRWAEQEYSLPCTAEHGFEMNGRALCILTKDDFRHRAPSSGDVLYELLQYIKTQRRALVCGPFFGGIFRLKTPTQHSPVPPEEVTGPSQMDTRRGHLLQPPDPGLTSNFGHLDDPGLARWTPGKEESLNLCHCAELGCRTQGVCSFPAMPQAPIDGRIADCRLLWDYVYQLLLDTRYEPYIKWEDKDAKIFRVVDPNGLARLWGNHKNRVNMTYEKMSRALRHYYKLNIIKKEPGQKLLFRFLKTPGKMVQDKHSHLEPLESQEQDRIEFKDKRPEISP
How it was run: as §1

ETV3 = target: T11, ETV3 (Homo sapiens, UniProt P41162-2 1-143)
T11 sequence: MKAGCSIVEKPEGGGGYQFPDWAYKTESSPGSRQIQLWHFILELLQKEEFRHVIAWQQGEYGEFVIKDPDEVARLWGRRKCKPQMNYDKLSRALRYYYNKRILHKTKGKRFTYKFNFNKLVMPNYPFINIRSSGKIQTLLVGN
How it was run: as §1

ETV6 = ETV6 (Homo sapiens, UniProt P41212 1-452)
ETV6, sequence (P41212 whole entry): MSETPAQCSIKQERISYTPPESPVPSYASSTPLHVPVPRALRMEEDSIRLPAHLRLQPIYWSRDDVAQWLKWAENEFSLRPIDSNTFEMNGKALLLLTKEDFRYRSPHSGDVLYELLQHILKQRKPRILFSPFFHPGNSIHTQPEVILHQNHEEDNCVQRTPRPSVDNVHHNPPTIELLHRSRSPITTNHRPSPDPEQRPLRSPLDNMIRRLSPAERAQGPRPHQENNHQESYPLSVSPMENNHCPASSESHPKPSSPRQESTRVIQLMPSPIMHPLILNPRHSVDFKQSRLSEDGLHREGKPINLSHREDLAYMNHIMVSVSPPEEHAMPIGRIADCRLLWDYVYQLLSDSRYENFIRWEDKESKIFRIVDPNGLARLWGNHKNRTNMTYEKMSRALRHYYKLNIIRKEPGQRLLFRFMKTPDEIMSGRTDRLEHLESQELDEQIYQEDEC
How it was run: as §1

Sequence | binding signal (ELK1) | binding signal (GABPA) | binding signal (ERG) | binding signal (SPIB) | binding signal (ELK3) | binding signal (ETV5) | binding signal (SPIC) | binding signal (ELK4) | binding signal (ETV1) | binding signal (ERF) | binding signal (ETS2) | binding signal (SPDEF) | binding signal (ETV7) | binding signal (ETV3) | binding signal (ETV6)
AGCGTC | 1.05 fold enrichment (6-mer frequency, TF over GST control) | 1.07 fold enrichment (6-mer frequency, TF over GST control) | 1.1 fold enrichment (6-mer frequency, TF over GST control) | 1.04 fold enrichment (6-mer frequency, TF over GST control) | 1.05 fold enrichment (6-mer frequency, TF over GST control) | 1.04 fold enrichment (6-mer frequency, TF over GST control) | 1.11 fold enrichment (6-mer frequency, TF over GST control) | 1.01 fold enrichment (6-mer frequency, TF over GST control) | 1.04 fold enrichment (6-mer frequency, TF over GST control) | 1.07 fold enrichment (6-mer frequency, TF over GST control) | 1.02 fold enrichment (6-mer frequency, TF over GST control) | 1.08 fold enrichment (6-mer frequency, TF over GST control) | 1.06 fold enrichment (6-mer frequency, TF over GST control) | 1.01 fold enrichment (6-mer frequency, TF over GST control) | 1.02 fold enrichment (6-mer frequency, TF over GST control)
AGTACC |  |  |  |  |  | 1.04 fold enrichment (6-mer frequency, TF over GST control) |  |  |  |  |  | 1.01 fold enrichment (6-mer frequency, TF over GST control) |  |  | 1.04 fold enrichment (6-mer frequency, TF over GST control)

From article PMC7862700, “An all-to-all approach to the identification of sequence-specific readers for epigenetic DNA modifications on cytosine”
